Laboratory results as given in PubChem BioAssay (NCATS).
Inconclusive results are not listed. Activity calls are given as the source filed them. Unless noted, calls come from the whole dose curve; as a rule, active = well fitted curve in the direction sought with a large enough effect; inconclusive = small, poorly fitted or top-dose-only effect, or another doubt; inactive = no such curve, though single readings can be large; an effect the other way counts as inactive or inconclusive.

Assays:
[1] = AP1 Signaling Pathway (AID 357; active = well fitted curve in either direction with a large enough effect, not every such curve was filed as active;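 note: ME-180 reporter cells stimulated with EGF at its EC50 level; % is set by controls: 0 for no effect and ±100 for the full control effect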); conditions: ME-180 AP-1-bla reporter, EGF-induced, beta-lactamase ratio, 5 h; at 7.69 µM (top of the series) unless noted
Outline: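 Modulation of EGF-driven AP-1 transcription was assessed with a beta-lactamase reporter in ME-180 cells. Compound and EC50 EGF were co-incubated 5 hours at 37 °C before 2.5-hour CCF4 loading at room temperature and dual-emission reading.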

[2] = target: Cytochrome P450 1A2 (Homo sapiens) (UniProt P05177); test: p450-cyp1a2 (AID 410; calls by dose curve; note: potency is the fitted concentration of half-maximal effect)
Outline: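 20nM CYP1A2, 100uM Luciferin-ME (=Km), 100mM KPO4; cpd 10 min RT; +NADPH regen, 60 min RT; stop/detect 20 min; luminescence. Normalized to furafylline 57 uM = full inhibition.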

[3] = NFAT Signaling Pathway (AID 444; active = well fitted curve in either direction with a large enough effect, not every such curve was filed as active;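 note: carbachol stimulus at about its EC50 of 1 µM final; % is set by controls: 0 for no effect and ±100 for the full control effect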); conditions: Jurkat NFAT-bla M1, carbachol, beta-lactamase ratio, 5 h; at 7.69 µM (top of the series) unless noted
Outline: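 Read-out: CCF4 FRET ratio (460 nm/530 nm) after 1 h RT dye loading, used for %activity and AC50 from titration series. Cells: Jurkat NFAT-β-lactamase/M1 line, treated with compound plus 1 uM carbachol for 5 h, 37 °C.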

[4] = Stat Signaling Pathway (AID 446; active = well fitted curve in either direction with a large enough effect, not every such curve was filed as active;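 note: ME-180 cervical cancer cells given 40 pM IL-6 alongside compound; SIE-controlled beta-lactamase reporter measured as 460/530 nm FRET emission ratio; % is set by controls: 0 for no effect and ±100 for the full control effect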); conditions: ME-180 SIE beta-lactamase reporter, IL-6 stimulated, 5 h; at 7.69 µM (top of the series) unless noted
Outline: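 Normalization used AC90 stimulation (300 pM IL-6) and AC90 inhibition (125 nM pan-JAK inhibitor at 40 pM IL-6). The underlying signal is SIE-driven beta-lactamase in ME-180 cells after 5 h IL-6 exposure with compound.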

[5] = target: Glucocorticoid receptor (Homo sapiens) (UniProt P04150); test: GR-GFP Redistribution (AID 450;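 active = compounds whose dose series gives a full or clear partial fitted curve of increased nuclear translocation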; note: potency is the fitted concentration of half-maximal effect); conditions: U2OS GR-GFP nuclear translocation, laser cytometry, 2 h
[6] = target: Glucocorticoid receptor (Homo sapiens) (UniProt P04150); test: GR-EFC Redistribution (AID 451; calls by dose curve; note: potency is the fitted concentration of half-maximal effect); conditions: CHO-K1 GR-EFC translocation, beta-gal luminescence, 2 h
Outline: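 Translocation of GR-ED fusion to nuclear EA restores b-gal, read by luminescence after 1 h room-temperature detection. Engineered CHO-K1 biosensor cells, 1,000/well, exposed 2 h at 37 C to titrations up to 46 uM final.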

[7] = target: Mitogen-activated protein kinase 10 (Mus musculus) (UniProt Q61831); test: JNK3 AlphaScreen Assay (AID 530; active = well fitted curve in either direction with a large enough effect, not every such curve was filed as active;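 note: kinase came from lysate of stimulated human HepG2 cells; signal reports phosphorylation of biotinylated GST-cJun 1-79 at Ser73 with 10 µM ATP; % is set by controls: 0 for no effect and ±100 for the full control effect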)
Outline: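 Kinase buffer: 20 mM Tris-HCl pH 7.6, 10 mM MgCl2, 1 mM DTT, 0.1 mM Na3VO4, 0.01% Tween-20; ATP 10 uM. Substrate biotin-GST-cJun(1-79), enzyme from activated HepG2 lysates. Detection by Ser73 phospho-antibody AlphaScreen.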

[8] = target: 3',5'-cyclic-AMP phosphodiesterase 4B (Homo sapiens) (UniProt Q07343); test: qHTS Assay for Inhibitors of PDE-IV (AID 607; active = well fitted activation curve with a large enough effect in the main read-out, with a control signal flat, not every such curve was filed as active; note: % of control where 0% means no effect)
Outline: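 HEK293 ACTOne cells with CNG channel (1000/well), endogenous PDE4; membrane potential dye, compounds up to 22.9 uM final. Fluorescence Ex 535/Em 590; RO 20-1724 (100 uM final) as reference.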

[9] = target: Cytochrome P450 3A4 (Homo sapiens) (UniProt P08684); test: qHTS Assay for Inhibitors and Substrates of Cytochrome P450 3A4 (AID 884); note: potency is the fitted concentration of half-maximal effect; nearly all actives have a fitted effect of over 50% in size
Outline: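 Luminescent readout of luciferin produced by CYP3A4 (20 nM) dealkylation of Luciferin-PPXE, 25 uM (its KM). NADPH-driven reaction ran 60 min at RT after 10 min compound preincubation; data scaled to 57 uM ketoconazole as 100% inhibition.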

[10] = target: Cytochrome P450 3A4 (Homo sapiens) (UniProt P08684); test: qHTS Assay for Activators of Cytochrome P450 3A4 (AID 885); note: nearly all actives have a fitted effect of over 65% in size
Outline: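 Human CYP3A4 dealkylates Luciferin-PPXE to luciferin, which luciferase detection converts to light. Substrate was at its KM (25uM), buffer 200mM KPO4, reaction 60 min at RT.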

[11] = qHTS Assay for Lipid Storage Modulators (AID 1519; calls by dose curve); conditions: Drosophila S3 cells, BODIPY lipid droplet/cell ratio, laser cytometry, cells loaded with oleic acid; for activity change, negative = inhibition: at 57.5 µM (top of the series)
Outline: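 Cells seeded at 5,000 per well were treated with compounds over a concentration series and loaded with oleic acid (400 uM, as added). Lipid droplet fluorescence (488 nm excitation, 500-530 nm channel) was read by laser-scanning cytometry and normalized to 20 uM Triacsin C.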

[12] = target: Dual specificity protein kinase CLK4 (Homo sapiens) (UniProt Q9HAZ1); test: qHTS Assay for Inhibitors of CDC-like Kinase 4 (Kinase-Glo Assay) (AID 1770); note: nearly all actives have a fitted effect of over 65% in size; note: potency is the fitted concentration of half-maximal effect
Outline: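 Recombinant human Clk4 (25 nM) phosphorylated RS repeat peptide (100 uM) with 1 uM ATP in Tris pH 7.5/MgCl2/EGTA/DTT/Triton buffer for 4.5 h at room temperature. Residual ATP was quantified by Kinase-Glo luciferase luminescence.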

[13] = target: Dual specificity protein kinase CLK4 (Homo sapiens) (UniProt Q9HAZ1); test: qHTS Assay for Inhibitors of CDC-like Kinase 4 (ADP-Glo Assay) (AID 1771); note: nearly all actives have a fitted effect of over 70% in size; note: potency is the fitted concentration of half-maximal effect
Outline: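 25 nM Clk4, 100 uM RS peptide, 1 uM ATP (final); 2 mM MgCl2, 0.5 mM EGTA, 2.5 mM DTT, 0.01% Triton X-100; 1 hr RT. ADP-Glo readout: ATP depletion 45 min, conversion/luciferase 30 min, luminescence.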

[14] = target: Dual specificity protein kinase CLK4 (Homo sapiens) (UniProt Q9HAZ1); test: qHTS Assay for Inhibitors of CDC-like Kinase 4 (ADP-FP Assay) (AID 1795); note: nearly all actives have a fitted effect of over 60% in size; note: potency is the fitted concentration of half-maximal effect
Outline: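 Recombinant human Clk4 (6.25 nM) phosphorylated RS repeat peptide (100 uM) with 1 uM ATP in Tris pH 7.5/MgCl2/EGTA/DTT/Triton buffer for one hour. ADP was quantified by Transcreener competitive fluorescence polarization against an ADP calibration curve.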

[15] = target: Ubiquitin carboxyl-terminal hydrolase 1 (Homo sapiens) (UniProt O94782); test: Inhibitors of USP1/UAF1: Pilot qHTS (AID 504865);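 note: rhodamine fluorescence freed from ubiquitin-rhodamine substrate followed over time; top concentration of the series differs between compounds; % is set by controls: 0 for no effect and ±100 for the full control effect; nearly all actives have a fitted effect of over 35% in size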
Outline: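 USP1/UAF1 complex (1nM) preincubated with compound 15 min at room temperature, then Ub-Rho substrate (150nM final) added. Fluorescence read kinetically at 480/540 nm, 6 reads every 60 seconds. Buffer: 50mM HEPES pH 7.8, 0.5mM EDTA, 0.1 mg/ml BSA, 1mM TCEP, 0.01% Tween-20.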

[16] = Primary qHTS for small molecule stabilizers of the endoplasmic reticulum resident proteome: Secreted ER Calcium Modulated Protein (SERCaMP) assay (AID 1508630); note: % is set by controls: 0 for no effect and ±100 for the full control effect
Outline: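 The SH-SY5Y reporter protocol was run at 3 concentrations up to 38.3 uM (primary) or 11 concentrations (follow-up): 16 h compound, 100 nM thapsigargin for 4 h, then extracellular luciferase luminescence.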

[17] = target: Lysosomal acid glucosylceramidase (Homo sapiens) (UniProt P04062); test: Glucocerebrosidase-p2 (AID 348; in the data active = potency below about 10 µM; note: potency is the fitted concentration of half-maximal effect); conditions: purified GBA, blue fluorogenic substrate, 40 min
Outline: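 Normal human glucocerebrosidase (0.2 nM) with blue fluorogenic substrate (80 uM final) in citrate/phosphate pH 5.9 with 10mM sodium taurocholate, 0.01% tween-20; 40 min RT, NaOH/glycine stop; fluorescence Ex 365/Em 440; AC50 from a titration from 0.6 nM upwards.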

[18] = qHTS Assay for Identification of Small Molecule Agonists for Hypoxia Response Element Signaling Pathway (AID 914; active = well fitted activation curve with a large enough effect in the signal ratio, with a control signal flat, not every such curve was filed as active; the % refers to the signal ratio; note: potency is the fitted concentration of half-maximal effect); conditions: ME-180 HRE-bla reporter, beta-lactamase ratio, CoCl2, 17 h; activation: stronger effect = higher value
Outline: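 ME-180 cells carrying an HRE-driven beta-lactamase reporter were treated with compounds in a titration series plus an EC50 level of CoCl2 for 17 h at 37 degrees Celsius; CCF4 readout as the 460nm/530nm ratio gave AC50 values.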

[19] = measured here: cell count channel max response
[20] = measured here: lipid channel max response

Chain of Glucocorticoid receptor (Homo sapiens) (P04150 whole entry, looked up, the tested form may be a part): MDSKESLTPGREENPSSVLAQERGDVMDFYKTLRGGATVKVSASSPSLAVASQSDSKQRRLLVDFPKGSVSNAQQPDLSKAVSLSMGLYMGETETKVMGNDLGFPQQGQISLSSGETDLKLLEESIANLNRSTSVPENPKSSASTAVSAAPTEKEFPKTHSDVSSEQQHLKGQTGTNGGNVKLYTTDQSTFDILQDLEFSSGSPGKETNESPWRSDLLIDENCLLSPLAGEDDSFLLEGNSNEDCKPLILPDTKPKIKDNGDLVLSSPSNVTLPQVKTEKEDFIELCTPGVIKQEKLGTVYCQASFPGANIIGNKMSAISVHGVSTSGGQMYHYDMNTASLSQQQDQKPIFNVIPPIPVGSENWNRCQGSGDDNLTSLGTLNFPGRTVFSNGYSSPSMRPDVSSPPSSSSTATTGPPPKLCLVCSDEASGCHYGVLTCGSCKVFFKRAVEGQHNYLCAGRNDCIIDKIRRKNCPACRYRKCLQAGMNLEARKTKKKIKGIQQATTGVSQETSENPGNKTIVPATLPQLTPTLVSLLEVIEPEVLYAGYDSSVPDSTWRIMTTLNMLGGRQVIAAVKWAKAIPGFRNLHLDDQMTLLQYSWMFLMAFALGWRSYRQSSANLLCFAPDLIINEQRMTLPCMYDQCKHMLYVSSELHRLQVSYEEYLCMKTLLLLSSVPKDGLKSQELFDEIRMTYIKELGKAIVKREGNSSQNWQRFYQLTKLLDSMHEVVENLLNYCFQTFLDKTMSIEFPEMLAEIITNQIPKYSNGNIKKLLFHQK
Chain of Cytochrome P450 3A4 (Homo sapiens) (P08684 whole entry, looked up): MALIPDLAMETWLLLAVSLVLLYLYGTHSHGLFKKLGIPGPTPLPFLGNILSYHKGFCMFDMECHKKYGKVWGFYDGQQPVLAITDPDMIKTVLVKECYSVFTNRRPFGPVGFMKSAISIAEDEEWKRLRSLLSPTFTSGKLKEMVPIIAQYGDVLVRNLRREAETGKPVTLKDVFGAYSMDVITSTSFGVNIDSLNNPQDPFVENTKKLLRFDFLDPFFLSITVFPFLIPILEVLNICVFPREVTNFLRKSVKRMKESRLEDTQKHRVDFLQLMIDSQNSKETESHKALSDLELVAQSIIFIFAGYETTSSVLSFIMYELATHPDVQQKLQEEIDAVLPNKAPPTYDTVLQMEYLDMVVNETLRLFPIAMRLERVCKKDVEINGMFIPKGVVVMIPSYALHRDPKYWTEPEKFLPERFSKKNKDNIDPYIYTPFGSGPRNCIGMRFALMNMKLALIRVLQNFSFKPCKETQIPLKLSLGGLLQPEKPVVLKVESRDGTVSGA
Chain of Dual specificity protein kinase CLK4 (Homo sapiens) (Q9HAZ1 whole entry, looked up): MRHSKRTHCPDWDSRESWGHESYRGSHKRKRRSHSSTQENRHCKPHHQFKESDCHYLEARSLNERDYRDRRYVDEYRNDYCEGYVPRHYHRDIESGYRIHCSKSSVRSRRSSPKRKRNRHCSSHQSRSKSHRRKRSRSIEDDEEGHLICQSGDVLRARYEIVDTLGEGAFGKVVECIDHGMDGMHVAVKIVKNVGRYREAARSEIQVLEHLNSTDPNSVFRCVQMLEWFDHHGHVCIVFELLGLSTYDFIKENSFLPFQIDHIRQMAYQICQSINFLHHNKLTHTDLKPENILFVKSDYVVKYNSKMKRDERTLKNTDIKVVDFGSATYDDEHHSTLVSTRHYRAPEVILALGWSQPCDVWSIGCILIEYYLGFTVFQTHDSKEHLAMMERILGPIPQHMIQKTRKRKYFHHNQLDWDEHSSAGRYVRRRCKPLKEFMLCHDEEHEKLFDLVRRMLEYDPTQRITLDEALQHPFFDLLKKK
Chain of 3',5'-cyclic-AMP phosphodiesterase 4B (Homo sapiens) (Q07343 whole entry, looked up): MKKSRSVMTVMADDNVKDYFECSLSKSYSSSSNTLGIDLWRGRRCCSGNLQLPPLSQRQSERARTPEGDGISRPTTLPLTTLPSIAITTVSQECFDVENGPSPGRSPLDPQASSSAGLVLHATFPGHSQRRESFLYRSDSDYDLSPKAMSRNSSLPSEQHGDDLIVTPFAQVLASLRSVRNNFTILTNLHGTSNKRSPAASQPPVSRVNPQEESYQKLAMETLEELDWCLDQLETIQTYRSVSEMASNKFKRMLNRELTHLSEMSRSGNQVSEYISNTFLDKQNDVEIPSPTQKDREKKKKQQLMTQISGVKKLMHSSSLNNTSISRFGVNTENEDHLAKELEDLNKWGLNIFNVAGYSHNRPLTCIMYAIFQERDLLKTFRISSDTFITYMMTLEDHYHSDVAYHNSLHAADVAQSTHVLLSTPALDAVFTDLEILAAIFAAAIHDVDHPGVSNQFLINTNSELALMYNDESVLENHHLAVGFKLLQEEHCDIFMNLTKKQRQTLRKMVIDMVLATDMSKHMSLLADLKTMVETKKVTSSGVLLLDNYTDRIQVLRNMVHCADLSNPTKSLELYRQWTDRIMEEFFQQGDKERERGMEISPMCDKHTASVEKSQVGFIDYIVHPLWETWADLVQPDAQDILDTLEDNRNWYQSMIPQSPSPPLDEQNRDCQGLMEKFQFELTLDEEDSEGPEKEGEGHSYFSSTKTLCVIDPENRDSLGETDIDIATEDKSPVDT
Chain of Ubiquitin carboxyl-terminal hydrolase 1 (Homo sapiens) (O94782 whole entry, looked up): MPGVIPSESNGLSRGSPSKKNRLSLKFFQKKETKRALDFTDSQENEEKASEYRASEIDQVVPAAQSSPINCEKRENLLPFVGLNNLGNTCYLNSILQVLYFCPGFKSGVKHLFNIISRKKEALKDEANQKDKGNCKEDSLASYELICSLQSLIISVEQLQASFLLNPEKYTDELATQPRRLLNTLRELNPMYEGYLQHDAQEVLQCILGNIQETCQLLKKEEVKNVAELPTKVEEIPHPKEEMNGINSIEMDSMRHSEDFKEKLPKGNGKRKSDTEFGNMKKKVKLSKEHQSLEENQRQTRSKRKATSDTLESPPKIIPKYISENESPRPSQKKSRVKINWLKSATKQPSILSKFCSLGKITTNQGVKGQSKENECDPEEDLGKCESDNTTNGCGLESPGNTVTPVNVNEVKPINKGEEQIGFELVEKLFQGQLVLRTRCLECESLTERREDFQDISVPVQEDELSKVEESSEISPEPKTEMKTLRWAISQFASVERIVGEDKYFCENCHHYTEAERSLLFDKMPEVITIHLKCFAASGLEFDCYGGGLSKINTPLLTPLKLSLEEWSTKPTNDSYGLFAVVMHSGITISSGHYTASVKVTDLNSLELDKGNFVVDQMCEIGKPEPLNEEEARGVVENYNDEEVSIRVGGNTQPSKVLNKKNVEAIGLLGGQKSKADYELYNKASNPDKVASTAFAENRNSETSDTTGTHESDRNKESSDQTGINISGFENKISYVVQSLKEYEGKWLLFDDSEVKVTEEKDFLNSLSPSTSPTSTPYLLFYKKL
Chain of Cytochrome P450 1A2 (Homo sapiens) (P05177 whole entry, looked up): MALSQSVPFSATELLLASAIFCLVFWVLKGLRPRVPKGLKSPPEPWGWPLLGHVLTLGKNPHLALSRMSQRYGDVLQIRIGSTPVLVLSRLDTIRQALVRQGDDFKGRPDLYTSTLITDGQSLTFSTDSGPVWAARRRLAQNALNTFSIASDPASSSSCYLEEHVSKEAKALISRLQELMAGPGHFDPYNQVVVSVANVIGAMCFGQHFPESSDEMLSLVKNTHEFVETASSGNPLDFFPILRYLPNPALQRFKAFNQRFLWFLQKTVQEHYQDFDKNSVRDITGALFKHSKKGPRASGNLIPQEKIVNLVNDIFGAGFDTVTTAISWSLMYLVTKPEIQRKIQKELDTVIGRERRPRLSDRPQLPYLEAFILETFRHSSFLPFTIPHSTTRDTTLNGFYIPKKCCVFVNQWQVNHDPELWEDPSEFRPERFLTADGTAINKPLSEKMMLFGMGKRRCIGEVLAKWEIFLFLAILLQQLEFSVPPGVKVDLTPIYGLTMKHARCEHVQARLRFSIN
Chain of Lysosomal acid glucosylceramidase (Homo sapiens) (P04062 whole entry, looked up): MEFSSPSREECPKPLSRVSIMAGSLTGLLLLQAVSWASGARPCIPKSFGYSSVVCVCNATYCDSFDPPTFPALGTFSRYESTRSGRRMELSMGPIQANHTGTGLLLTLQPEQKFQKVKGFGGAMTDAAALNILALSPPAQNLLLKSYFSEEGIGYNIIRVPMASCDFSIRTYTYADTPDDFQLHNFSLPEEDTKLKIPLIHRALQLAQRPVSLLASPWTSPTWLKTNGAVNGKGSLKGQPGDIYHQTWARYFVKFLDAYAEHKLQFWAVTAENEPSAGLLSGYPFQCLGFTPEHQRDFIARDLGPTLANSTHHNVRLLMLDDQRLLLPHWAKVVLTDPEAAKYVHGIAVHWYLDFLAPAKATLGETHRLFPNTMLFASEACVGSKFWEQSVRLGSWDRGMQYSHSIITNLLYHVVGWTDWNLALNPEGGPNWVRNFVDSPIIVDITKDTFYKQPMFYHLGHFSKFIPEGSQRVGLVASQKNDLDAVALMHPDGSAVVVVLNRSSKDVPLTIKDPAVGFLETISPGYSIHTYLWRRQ

Structure (SMILES)	activity change, negative = inhibition [1]	Potency [2]	activity change, negative = inhibition [3]	activity, negative = inhibition [4]	Potency [5]	Potency [6]	outcome [7]	Potency [8]	Potency [9]	Potency [10]	activity change, negative = inhibition [11]	max response [11, 19] [%]	max response [11, 20] [%]	Potency [12]	Potency [13]	Potency [14]	Potency [15]	Potency [16]	Potency [17]	Potency [18]
c1cncc(CNc2ncncc2-c2cccnc2)c1	3.11% (inactive)	5.01 µM (active)	1.94% (inactive)	12.2% (inactive)	> 46 µM (inactive)	> 46 µM (inactive)	inactive	inactive	2 µM (active)	inactive	2.51% (inactive)	25.3	26.2	inactive	inactive	inactive	inactive	inactive		
Cc1cnc(CNc2ncnc3ccc(-c4c(C)noc4C)cc23)cn1					> 46 µM (inactive)	> 46 µM (inactive)		inactive			0.208% (inactive)	8.76	7.19	2.51 µM (active)	2.82 µM (active)	3.55 µM (active)	inactive	inactive	> 11.4 µM (inactive)	3.98 µM (active)
CCNc1ncc2nc(-c3ccc(OC)cc3)c(=O)n(CCOC)c2n1	-6.96% (inactive)	1.26 µM (active)	6.8% (inactive)	-11.3% (inactive)		> 46 µM (inactive)	inactive	inactive		inactive	4.42% (inactive)	20.7	27.3	inactive	inactive	inactive	inactive	inactive		
